Source: PubChem
Rows were chosen to be rich in hits. Some 3.5% of all compounds tested hit in one or more screens of this group.
Autofluor counter = flagged as autofluorescent in microsphere protease counterscreen; compound autofluorescence counterscreen, microsphere flow cytometry; stronger effect = higher value; fluorescence intensity (test concentration not listed); 360,000 compounds, 3.1% hits; in the data active = fluorescence intensity above about 16000; inconclusive = no clear call, values can overlap the other calls
BoNT-F LC inh = BoNT F light chain protease inhibition; Multiplex microsphere protease cleavage assay, flow cytometry; inhibition, % at 10 µM; 360,000 compounds, 0.22% hits; AID 588497; in the data active = inhibition above about 35%, passing the limit was not always enough; inconclusive = no clear call, values can overlap the other calls; also: plate controls were buffer without enzyme for full effect and enzyme alone for no effect
BoNT-A LC inh2 = inhibitors of Botulinum neurotoxin A light chain protease; inhibition, % at 10 µM; multiplex microsphere protease substrate cleavage, flow cytometry; 360,000 compounds, 0.17% hits; also: plate controls were buffer without enzyme for full effect and enzyme alone for no effect
3CLpro inhibitor = SARS-CoV 3CLpro protease inhibition; P0C6X7; recombinant SARS-CoV 3CLpro, quenched FRET peptide cleavage; inhibition, % at 6 µM; 290,000 compounds, 0.14% hits; in the data active = inhibition above about 12%
Anthrax LF prot = anthrax lethal factor protease inhibition; P15917; multiplex microsphere protease cleavage assay, LF; inhibition, % at 10 µM; 360,000 compounds, 0.12% hits; also: plate controls were buffer without enzyme for full effect and enzyme alone for no effect
Target sequence (P15917 whole entry, looked up): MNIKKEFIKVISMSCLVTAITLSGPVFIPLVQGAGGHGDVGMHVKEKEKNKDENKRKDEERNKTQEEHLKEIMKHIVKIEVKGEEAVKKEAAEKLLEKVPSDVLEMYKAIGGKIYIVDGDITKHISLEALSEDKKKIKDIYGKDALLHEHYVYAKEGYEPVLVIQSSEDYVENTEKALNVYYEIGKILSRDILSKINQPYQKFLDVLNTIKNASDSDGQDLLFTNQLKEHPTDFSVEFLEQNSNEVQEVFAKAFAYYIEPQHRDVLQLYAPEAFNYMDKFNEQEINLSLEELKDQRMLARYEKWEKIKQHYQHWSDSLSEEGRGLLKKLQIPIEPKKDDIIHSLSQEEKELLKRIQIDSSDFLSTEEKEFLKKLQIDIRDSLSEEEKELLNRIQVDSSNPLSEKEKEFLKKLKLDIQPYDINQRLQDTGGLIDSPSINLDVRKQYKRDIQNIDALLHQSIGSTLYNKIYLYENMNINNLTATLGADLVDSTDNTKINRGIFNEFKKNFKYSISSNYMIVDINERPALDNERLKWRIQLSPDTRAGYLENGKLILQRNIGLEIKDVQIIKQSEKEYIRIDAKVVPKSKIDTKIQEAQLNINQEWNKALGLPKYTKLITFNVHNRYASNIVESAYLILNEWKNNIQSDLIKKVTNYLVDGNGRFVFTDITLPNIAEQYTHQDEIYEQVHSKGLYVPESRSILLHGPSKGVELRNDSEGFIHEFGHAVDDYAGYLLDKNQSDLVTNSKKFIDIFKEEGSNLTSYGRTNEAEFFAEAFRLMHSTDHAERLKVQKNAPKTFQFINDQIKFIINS
Starred values were filed as active, the others as inactive; ? = inconclusive; . = no result shown. Rule as the data show it, unless noted: active = inhibition above about 30%; inconclusive = no clear call, values can overlap the other calls; inactive = below that.

SMILES	Autofluor counter	BoNT-F LC inh	BoNT-A LC inh2	3CLpro inhibitor	Anthrax LF prot
Cn1c2ccccc2c2nnc(SC3CCOC3=O)nc21 (centres undefined)	23365*	-0.5	-0.2	-0.2	0.5
Cc1ccc(N2C(=O)C3ON(c4ccccc4)C(c4ccncc4)C3C2=O)cc1 (centres undefined)	20770*	0.0	-0.1	-1.8	-0.3
COCCCn1c(C(=O)N2CCOCC2)cc2c(=O)n3ccccc3nc21	4754	-2.5	-0.9	-0.3	-0.7
O=C(c1ccccn1)N1CCN(c2cccc(C(F)(F)F)c2)CC1	4218	-1.7	-0.5	-0.2	-5.2
COc1ccccc1/C=C/C(=O)NCC(=O)N/N=C/c1ccc2c(c1)OCO2	2682	-0.9	0.0	0.6	-1.6
COc1cccc(CN2CCN(Cc3cccc4c3OCO4)CC2CCO)c1 (centres undefined)	4355	2.7	0.2	-1.2	-7.3
Cc1csc(NC(=O)CSc2nncs2)n1	6922	-9.3	-3.4	.	1.6
COCCn1cnc2c(c1=O)c1nc3ccccc3nc1n2/N=C/c1ccc(OC)c(OC)c1	3798	?	?	1.6	-12.4
CCCn1nc(NC(=O)CC(C)C)c2cc3ccccc3nc21	22379*	3.1	1.4	4.2	-0.1
Cc1cccc(C)c1NC(=O)C(C)c1ccc(-c2ccccc2)c(F)c1 (centres undefined)	2946	-3.4	0.2	5.4	-2.6
O=C(N/N=C/c1ccncc1)c1nc(-c2ccccc2)n2c1CCCCC2	5070	-1.5	0.1	6.6	-15.3
O=C(COC(=O)c1ccccc1N1C(=O)C2C3CCC(C3)C2C1=O)c1ccccc1 (centres undefined)	2939	3.4	-0.5	4.8	0.9
CCOc1ccc(OCCCC(=O)O)cc1	20482*	-0.8	0.4	-0.5	-2.2
Cn1c(=O)cc(OCC(=O)N2CCN(c3cccc(C(F)(F)F)c3)CC2)c2ccccc21	20645*	1.2	1.5	-3.7	-5.0
CCOc1ccc(CCNC(=O)CCCN2C(=O)c3ccccc3C2=O)cc1OCC	21585*	1.5	?	-2.5	-0.7
CC(=O)Nc1ccc(Nc2ncnc3c2cnn3-c2ccc(C)cc2C)cc1	?	?	0.6	3.6	?
Cc1ccc(N/C(N)=N/c2nc(CSc3ccc(C)cc3)cc(=O)[nH]2)cc1	23020*	-1.7	-1.6	-0.8	0.4
CS(=O)(=O)N1N=C(c2ccc3nccnc3c2)CC1c1ccccc1 (centres undefined)	24132*	0.8	1.3	-1.7	0.5
O=C(O)Cn1nc2c3c(cccc3c1=O)-c1ccccc1-2	2614	-3.0	2.7	-4.1	-16.4
COc1ccc(-n2nc(C(=O)NCC(=O)N3CCN(c4ccccn4)CC3)c3ccccc3c2=O)cc1OC	3346	-2.8	-0.7	-0.9	-2.5
CCCc1[nH]nc2c1C1(C(=O)N(Cc3ccccc3)c3ccccc31)C(C(=O)OC)=C(N)O2 (centres undefined)	17223*	8.8	7.8	0.9	-15.2
Cc1ccc(-c2ccc(CCC(=O)O)n2-c2ccc(O)cc2)cc1	10421	-0.7	2.0	2.5	-1.2
O=C(NC1CCN(Cc2nnnn2CCc2ccccc2)CC1)c1ccccc1F	22189*	5.0	2.6	3.8	-2.4
O=C(Nc1ccc(F)cc1F)N1CCCCC1c1cccnc1 (centres undefined)	22683*	-0.9	?	1.6	0.5
COc1cccc(/C=N/NC(=O)c2cc(C34CC5CC(CC(C5)C3)C4)[nH]n2)c1	2889	1.3	-0.2	2.0	-1.9
SMILES	Autofluor counter	BoNT-F LC inh	BoNT-A LC inh2	3CLpro inhibitor	Anthrax LF prot
Cc1c(N=C/C=C/c2ccccc2)cnn1C	2477	-9.2	-0.1	1.4	-2.2
CCCC(C)NC(=O)C1CC(=O)N(CCc2ccc(F)cc2)C1 (centres undefined)	3801	9.7	-1.7	-0.7	2.1
COc1cc([C@H]2[C@@H]3CCCC[C@]3(O)CCN2CC(=O)Nc2ccc(C)cc2)ccc1O	22835*	-4.2	0.7	4.4	-5.4
COc1ccc2c(CC(=O)N3CCc4ccccc43)coc2c1	3068	-5.6	0.2	2.4	-0.8
C=CCOc1ccc(NC(=O)C(=O)NCCCn2ccnc2)cc1	19499*	7.0	4.1	-1.9	-1.1
CCC(C)Sc1cc(-c2nc3cc(C)ccn3c2NC2CCCCC2)ccc1OC (centres undefined)	23753*	1.9	-4.0	.	-12.2
O=C(CSc1nnc(-c2ccc(O)cc2)n1Cc1ccco1)N1CCc2ccccc2C1	16322*	-3.3	-0.3	-0.7	-1.6
COc1ccc(C(=O)c2ccccc2)c(O)c1	23016*	-3.2	-1.3	-3.3	-2.0
Cc1ccc(C2CN(C)C3(C(=O)Nc4ccccc43)C23COc2ccccc2C3=O)cc1 (centres undefined)	4429	-2.0	-0.4	4.8	-3.3
COc1ccc(/C=N\NC(=O)c2ccc(Cn3cc(Br)c([N+](=O)[O-])n3)o2)c(OC)c1C	2020	-17.1	-2.1	5.5	2.2
C=C1CC2C=C(NC(C)=O)CC(C1)C2 (centres undefined)	22238*	-1.3	-0.4	-1.7	-3.0
COc1ccc(-c2csc(NC(=O)C3=COCCO3)n2)c(OC)c1	4704	2.2	4.9	.	4.0
CCC(=O)Nc1cc(-c2nn(C)c(=O)c3ccccc23)ccc1N1CCCCC1	3552	-4.7	0.5	-6.0	-2.1
CN(C)S(=O)(=O)c1ccc(Cl)c(NC(=O)COC(=O)c2ccc3c(c2)NC(=O)CS3)c1	5424	-9.6	1.0	-0.8	-1.2
O=C(c1ccco1)N(Cc1ccc([N+](=O)[O-])cc1)c1ccc(Br)cc1	9767	-9.9	-0.3	12.7*	-8.6
Cc1ccc(N2CC(C(=O)Nc3nccs3)CC2=O)cc1Cl (centres undefined)	23923*	-1.3	-1.7	6.3	0.6
CC(N=Cc1cc([N+](=O)[O-])ccc1O)c1ccccc1 (centres undefined)	2497	1.2	-0.2	-3.2	0.1
Cc1cccn2c(=O)c3cc(C(N)=S)c(=N)n(CCCOC(C)C)c3nc12	3782	-57.0	41.1*	-3.0	-35.7
O=C(O)CNS(=O)(=O)c1ccc(F)cc1	21439*	-0.2	0.0	-1.9	0.6
CC1CCN(c2ncnc3c2cnn3-c2ccccc2)CC1	4149	1.3	2.4	2.1	-3.3
Cc1cc(C)c(S(=O)(=O)c2c(C)cccc2C)c(OCC(C)C)n1	23555*	-2.0	-0.5	1.2	0.1
COC(=O)c1c(NC(=O)CN2CCN(Cc3ccc4c(c3)OCO4)CC2)sc(C)c1C	?	-9.3	-0.2	2.2	13.4
Cc1ccnc(NC(=O)C2COc3ccccc3O2)c1 (centres undefined)	2202	-2.3	-0.6	-8.3	-0.3
N#CCc1c(C#N)c(N)nc(N2CCN(Cc3ccc4c(c3)OCO4)CC2)c1C#N	19575*	1.4	4.2	3.2	-0.2
COc1ccc(N(C)C(=O)CCC(=O)Nc2ccc3nc(N4CCOCC4)cc(C)c3c2)c(OC)c1	16645*	-2.2	-0.2	-3.6	-1.7
SMILES	Autofluor counter	BoNT-F LC inh	BoNT-A LC inh2	3CLpro inhibitor	Anthrax LF prot
CC1Cc2cc(/C(O)=C3/C(=O)C(=O)N(CCCn4ccnc4)C3c3cccnc3)ccc2O1 (centres undefined)	17226*	-5.0	-2.9	-1.0	-4.3
Cc1nc(SC(C(=O)c2ccccc2)c2ccccc2)nc2ccccc12 (centres undefined)	2118	3.5	0.7	-5.0	-0.3
Cc1ccc2cc(CN(CC3CCCO3)C(=O)Nc3ccccc3F)c3nnnn3c2c1 (centres undefined)	2001	-5.4	0.1	2.8	0.5
O=C(COc1ccc(Br)cc1)Nc1ccc(-c2nnc(-c3ccco3)o2)cc1	21839*	-7.6	-7.3	-6.4	1.1
COC(=O)c1ccccc1OS(=O)(=O)N(C)C	2026	1.0	-0.4	0.7	0.9
C=C(C)CNC(=S)N/N=C(\C)c1ccc(-n2ccnc2)cc1	19874*	-2.2	-0.6	-2.9	0.4
